# Bioassay records from PubChem.
# An excerpt weighted towards active compounds, which were near 2.1% of everything screened.
# Platelet DG rel = modulates dense granule release in human platelets | human platelet-rich plasma, SFLLRN dense granule ATP release, luminescence | inhibition, %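 (compounds screened at 7.5 µM in platelet-rich plasma)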 | hit rate 0.22% among 300,000;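 active = mean replicate score, as percent of positive control, at or above 50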
# HIF act = HIF pathway transcriptional activation. U2OS HRE-luciferase reporter, luminescence; normalized: DMSO 0%, desferrioxamine 100%. activation, % at 7.5 µM (by protocol). hit rate 0.32% among 300,000. AID 1910;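 active = mean activation of at least 10% of the iron chelator positive control signal, with at least half of replicates also reaching 10%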
# KLF5 inh = suppresses KLF5 promoter-driven expression | DLD-1 KLF5 promoter-luciferase reporter, luminescence | inhibition, % at 5 µM | hit rate 0.23% among 290,000 | AID 1700;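 active = inhibition above a per-plate limit of that plate's mean compound inhibition plus 3 SD, cut at about 60% in these data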;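 note: higher means less KLF5 promoter-driven luciferase light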
# Wee1 stabilizer = blocks degradation of human Wee1 kinase; P30291; HeLa Luc-Wee1K328M stability, luciferase luminescence; 100% = proteasome inhibitor MG132 effect; reporter increase, % at 5 µM; hit rate 1.2% among 220,000; AID 1321;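 active = activation above the mean of all tested compounds plus 3 SD, set per screening run, cut at about 8.8% in these data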;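 note: cells exposed to compound for 20 h before luminescence read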
# Target sequence (P30291 whole entry K328M): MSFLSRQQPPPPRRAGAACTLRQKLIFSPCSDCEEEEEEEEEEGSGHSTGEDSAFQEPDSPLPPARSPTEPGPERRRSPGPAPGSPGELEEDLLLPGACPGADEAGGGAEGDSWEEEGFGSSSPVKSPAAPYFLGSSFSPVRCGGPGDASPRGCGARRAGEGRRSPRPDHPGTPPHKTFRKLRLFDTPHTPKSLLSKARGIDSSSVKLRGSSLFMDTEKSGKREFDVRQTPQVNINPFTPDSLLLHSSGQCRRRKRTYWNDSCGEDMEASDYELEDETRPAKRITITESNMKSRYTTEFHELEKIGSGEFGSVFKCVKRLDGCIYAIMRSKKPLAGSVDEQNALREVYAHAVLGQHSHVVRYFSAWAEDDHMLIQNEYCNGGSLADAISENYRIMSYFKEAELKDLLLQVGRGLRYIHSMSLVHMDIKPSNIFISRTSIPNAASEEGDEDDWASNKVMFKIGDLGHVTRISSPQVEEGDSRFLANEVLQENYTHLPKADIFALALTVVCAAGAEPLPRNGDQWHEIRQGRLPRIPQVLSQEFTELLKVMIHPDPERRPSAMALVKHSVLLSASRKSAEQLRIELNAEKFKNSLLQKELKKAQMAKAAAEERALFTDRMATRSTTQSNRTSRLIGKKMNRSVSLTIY
# aSyn UTR inh = 5' untranslated region of α-synuclein, MLPCN primary screen. alpha-synuclein 5'UTR reporter, inhibitor activity. inhibition, % (tested at 7.5 µM). hit rate 0.82% among 300,000; in the data active = inhibition above about 60%;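 note: H4 neuroglioblastoma cells stably carrying SNCA 5'UTR luciferase fusion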
# Numbers stand for hits; – = inactive; · = not tested or not shown.
SMILES,Platelet DG rel,HIF act,KLF5 inh,Wee1 stabilizer,aSyn UTR inh
COc1ccc(S(=O)(=O)NNc2nc(C)cc(C)n2)cc1Br,–,–,·,·,–
Cc1ccc(N(C)S(=O)(=O)c2ccc(-c3cc(C)no3)s2)cc1,–,9.7,–,·,–
COc1ccc(/C(N)=N/OC(=O)COc2ccccc2Cl)cc1,–,–,–,–,–
CCNc1nc(NC#N)nc(SCC(=O)OCC)n1,55,–,–,–,–
Cc1ccccc1CS(=O)(=O)c1ncc(Cl)c(C(=O)Nc2ccc(F)cc2)n1,–,–,–,·,64.2
N/C(=N\N=C\c1ccc(O)cc1)c1nonc1N,64.5,–,–,–,–
COc1ccc(/C=N/NC(=O)c2ccc(N)cc2)cc1Cn1cc([N+](=O)[O-])cn1,–,–,–,–,–
CCC1=Nc2cc(C(=O)NCCCOC)ccc2Sc2ccccc21,–,–,–,–,73.5
O=C(O)CCCn1cc(NC(=O)c2cc(F)c(F)cc2Cl)cn1,–,–,–,–,–
O=c1c2ccccc2nc(COc2ccccc2)n1/N=C/c1cc([N+](=O)[O-])ccc1O,–,11.2,–,–,–
Cc1ccc(-c2nc(NC(=O)c3nn(C)cc3[N+](=O)[O-])sc2C)cc1,–,–,–,–,99.4
CN(C)c1ccc(/C=N/NC(=O)COc2ccccc2)cc1,–,–,–,–,–
c1ccc(Nc2nc(-c3cccs3)cs2)nc1,–,–,–,9.8,–
COc1ccc(/C=N/NC(=S)Nc2ccccc2[N+](=O)[O-])cc1O,–,–,–,–,–
COc1ccc(S(=O)(=O)N2CCOCC2)cc1NC(=O)CCNC(=O)c1ccc(Br)cc1,–,–,·,·,77
COCCn1c(SCC#N)nnc1-c1ccccc1O,–,–,–,–,–
Cc1ccc(C(=O)Nc2c(-c3cccs3)c(=O)c3ccccc3n2C)cc1,–,–,–,9.1,–
Cc1ncc(CO)c(/C=N/NC(=O)c2ccc(O)cc2)c1O,–,–,–,–,–
O=C1N[C@H](C(=O)O)CS1,–,–,·,·,–
Cc1ccsc1/C=N/Nc1cccc(C(=O)O)c1,–,–,–,–,105
O=S(=O)(c1ccc(Cl)cc1)N1CCC(c2nc3ccccc3[nH]2)CC1,–,–,–,·,76
CCOc1ccccc1N(CC(=O)NCCSc1ccccc1)S(C)(=O)=O,–,–,–,9.1,–
CCN(CC)c1ccc(/C=C2/C(=O)N(c3ccc([N+](=O)[O-])cc3)N=C2N2CCOCC2)cc1,–,–,–,–,–
COc1ccc(/C=C/C(=O)Nc2cc(=O)n(C)c(=O)n2C)cc1,–,–,–,9.7,–
Cc1ccc(CCNC(=O)c2cc(S(=O)(=O)N3CCOCC3)cn2C)cc1,–,–,–,·,–
SMILES,Platelet DG rel,HIF act,KLF5 inh,Wee1 stabilizer,aSyn UTR inh
CCN(C(=O)N1CCOCC1)c1ccccc1C,–,–,–,·,–
Cc1ccc(C(=O)N2CCNC(=O)C2CC(=O)Nc2ccccc2)cc1 (centres undefined),–,–,–,·,–
CCOC(=O)Cc1c(C)nc2c(-c3cccc(Br)c3)cnn2c1C,–,–,–,10.0,–
CCc1ccc2c(c1)C(O)(CC(=O)c1cccs1)C(=O)N2 (centres undefined),–,–,–,9.8,–
Cc1nc2cc(N3CCCCC3)c(NC(=O)c3ccncc3)cc2c(=O)n1Cc1ccc(Cl)cc1,–,–,–,–,62
COc1ccc(CCNC(=O)c2cc(S(=O)(=O)N3CCOCC3)cn2C)cc1OC,51,–,–,·,–
O=C(c1ccc(Cl)cc1[N+](=O)[O-])N1CCN(c2ccccn2)CC1,–,–,–,9.3,–
COc1ccc(OC)c(S(=O)(=O)NCC(c2ccc3c(c2)OCO3)N2CCOCC2)c1 (centres undefined),–,–,·,·,–
CC(C)CN(/C=N/c1sc2c(c1C#N)CCCCC2)CC(C)C,–,–,–,–,–
Cn1ncc2c(O/N=C(\N)c3ccc(C(C)(C)C)cc3)ncnc21,–,–,–,–,104.1
CC(=O)N1CCOCCOCCN(C(C)=O)CCOCC1,–,–,–,11,–
CCOc1cc(/C=N/NC(=O)CNc2cccc(C)c2)ccc1OC(=O)c1ccccc1,–,–,–,–,–
COc1ccc(CC(=O)Nc2nc(-c3cccc([N+](=O)[O-])c3)cs2)cc1,–,–,–,10,–
CC[n+]1c(/C=C/N(C)c2ccccc2)n(-c2ccccc2)c2ccc(-c3nc4ccccc4s3)cc21,–,–,–,·,120
COc1cc(C2C(C#N)=C(N)N(c3ccc(F)cc3)C3=C2S(=O)(=O)CC3)ccc1O (centres undefined),–,–,–,9.6,–
COc1ccc(Cc2[nH]n3c(=O)cc(C(C)C)nc3c2-c2ccccc2)cc1,–,–,–,–,72
CN(C(=O)CN(C)S(=O)(=O)c1ccc(F)cc1)c1c(N)n(Cc2ccccc2)c(=O)[nH]c1=O,–,–,·,·,–
CCCC(C(=O)N(C)CC(=O)Nc1ccc(N2CCOCC2)cc1)c1ccccc1 (centres undefined),–,–,·,·,–
CCC1CCCCN1Cc1c(O)ccc2c(=O)c(-c3ccccc3OC)coc12 (centres undefined),–,45.5,·,·,–
O=C(NNC(=O)c1csc(N2CCOCC2)n1)c1ccc(Cl)nc1,–,–,·,·,–
CC(=O)Nc1cccc(NC(=O)COc2ccccc2C)c1,–,–,–,·,–
CCOC(=O)N1C2=NC(C(=O)OC)=C(C(=O)OC)[C@@H]3N(Cc4ccccc4)c4ccccc4[C@]23C[C@H]1C(=O)OC,–,–,·,·,–
CCOC(=O)N=Nc1c2ccccc2c2nc3no[nH]c3nc12,–,–,–,–,118.7
CN1CCN(C(=O)CCC(=O)NCc2ccc(F)cc2)CC1,–,–,–,·,–
CN1CCN(C(c2cccnc2)c2ccc3cccnc3c2O)CC1 (centres undefined),–,–,–,–,–
SMILES,Platelet DG rel,HIF act,KLF5 inh,Wee1 stabilizer,aSyn UTR inh
O=C1C2CCCN2C(c2ccco2)N1c1ccc(F)cc1 (centres undefined),–,–,–,10,–
Fc1cccc(NCCc2c[nH]c3ccccc23)n1,–,–,–,·,–
O=C1CSC(c2ccccc2)N1CC12CC3CC(CC(O)(C3)C1)C2 (centres undefined),–,–,–,12.6,–
COc1ccc(S(=O)(=O)N2CCC(c3cc(-c4cccc5ccccc45)n[nH]3)CC2)cc1,–,11,–,–,–
COc1ccc(O)c(/C=N/NC(=O)c2cccc(N3CCCC3=O)c2)c1,–,–,–,·,–
COc1ccc(/C=N/Nc2ccc(C(=O)O)cc2)cc1Br,68,–,–,–,–
COc1ccccc1NC(=O)c1c(N=Cc2c(O)ccc3ccccc23)cnn1C,–,–,–,9.0,–
O=c1ccc2ccc(OCCOc3cccc(Cl)c3)cc2o1,–,–,–,·,–
CCOc1ccc(-c2nnc(SCC(=O)O)n2Cc2ccccc2)cc1,–,–,–,·,–
N/C(=N\OC(=O)c1ccccc1)c1ccccn1,–,–,–,–,–
Cc1cccc(C(=O)CC(=O)c2cc(Cl)ccc2O)c1,–,–,–,–,64
CC(C)c1ccc(/C=C/C2=NNC(=O)CC2)cc1,–,–,–,–,87
COC(=O)CC1C(=O)NCCN1C(=O)CSc1nnc(Nc2ccc(OC)cc2)s1 (centres undefined),–,236.2,–,–,–
CC(=O)Nc1nc(C)c(-c2csc(Nc3cccc(C(C)=O)c3)n2)s1,–,–,–,·,–
